Data: PubChem BioAssay AID1259313 (Sanford-Burnham Center for Chemical Genomics, 2017)
About 8,500 (2.5%) of roughly 340,000 compounds were called active. What follows is part of a selection rich in actives, with near analogues and random picks from the rest. Values without a mark were called inactive.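 Rule for the calls: active = melting temperature shift of at least 10% of the positive control shift, at one fixed dose; inactive = the rest.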

These compounds were tested on Glutamate receptor ionotropic, NMDA 3A (GRIN3A) ligand-binding domain (assay: binders of NR3A ligand-binding domain, primary screen, biophysical, differential scanning fluorimetry, uHTS (AID 1259313)). Settings: NR3A LBD differential scanning fluorimetry, at 25 µM, stronger effect = higher value, 0% = protein alone, 100% = glycine-bound protein.
Compound `COc1cc(/C=N/NC(=O)CCc2n[nH]c(=O)[nH]c2=O)ccc1O` has a Tm shift relative to glycine control of 0.39%. `CSC(=S)N/N=C/c1c[nH]c2ccccc12` was tested, and the Tm shift relative to glycine control was 30.1% (active). Work on `O=c1[nH]cnc(O)c1C(c1ccc(F)cc1)c1c(O)nc[nH]c1=O` yielded a Tm shift relative to glycine control of 0.87%. `COc1ccc(C)cc1S(=O)(=O)N(CC(=O)Nc1cccc([N+](=O)[O-])c1)c1ccc(C)cc1` was tested, and the Tm shift relative to glycine control was 17.5% (active). For `N#CC1=C(N)Oc2cc(O)ccc2C1C1CCCCC1` (centres undefined), the Tm shift relative to glycine control was 12% (active). Compound `COc1ccc(N2CCN(C(=O)c3ccccc3NC(=O)C3=C(C)OCCS3)CC2)cc1` has a Tm shift relative to glycine control of -0.18%. In the case of `CCCCC(=O)N(c1ccc(OC)cc1)C1C=CS(=O)(=O)C1` (centres undefined), the Tm shift relative to glycine control is reported as -8.09%. `c1ccc(CCc2ccccn2)cc1` gave a Tm shift relative to glycine control of 1.84%. `Cc1cc(Cl)c(S(=O)(=O)Nc2ccc3c(c2)OCCO3)cc1OCC(N)=O` showed a Tm shift relative to glycine control of 5.63%. In the case of `Cc1ccc(-n2c(Cc3cccs3)nnc2SCC(=O)OC(C)C)cc1`, the Tm shift relative to glycine control is reported as -1.71%. `CC1(C)CC(CNCCC(c2ccc(F)cc2)c2ccco2)CCO1` (centres undefined) was tested, and the Tm shift relative to glycine control was 0.16%. Work on `Cc1cc(C)c(C)c(S(=O)(=O)N2CCN(C(=O)c3ccc4c(=O)n5c(nc4c3)CCC5)CC2)c1C` yielded a Tm shift relative to glycine control of -1.83%. `O=C(CSc1nnc(-c2ccncc2)o1)Nc1cccc(Cl)c1` showed a Tm shift relative to glycine control of -2.14%. `C/C(Cc1ccccc1)=N\NC(=O)CNC(=O)c1ccccc1Cl` was tested, and the Tm shift relative to glycine control was 0%. Work on `COc1ccc(S(=O)(=O)NNC(=O)Nc2ccc(C)cc2)c(OC)c1` yielded a Tm shift relative to glycine control of -2.73%. Work on `Cc1ccccc1NC(=O)c1cc(S(=O)(=O)Nc2cccc(C(=O)O)c2)ccc1Cl` yielded a Tm shift relative to glycine control of 0%. In the case of `CC(C)(C)OC(=O)N1CCC(C(=O)NNC(=O)c2ccc(Cl)cc2Cl)CC1`, the Tm shift relative to glycine control is reported as -2.13%. `CC(NC(=O)c1ccccc1)C(=O)OCC(=O)Nc1cccc(S(=O)(=O)N2CCCC2)c1` (centres undefined) gave a Tm shift relative to glycine control of -1.26%. `O=C(Nc1cccc(Cl)c1)c1cncn1-c1ccc(F)cc1` gave a Tm shift relative to glycine control of -0.7%. With `CC1CCN(C(=O)CN(c2ccc(Oc3ccccc3)cc2)S(C)(=O)=O)CC1` the Tm shift relative to glycine control was 0.83%. Compound `Cc1nn(-c2ccccc2)c2[nH]c(C(F)(F)F)cc(=O)c12` has a Tm shift relative to glycine control of -11.2%. With `CC(=O)Nc1ccc(Nc2nc3c(S(=O)(=O)c4ccc(C)c(C)c4)nnn3c3ccccc23)cc1` the Tm shift relative to glycine control was 14.7% (active). `CN(c1ccc(C(=O)N2CCc3ccccc3C2)cc1)S(C)(=O)=O` was tested, and the Tm shift relative to glycine control was -0.88%. In the case of `CCS(=O)(=O)Nc1cccc(-c2cc(-c3ccccc3)c3cc(C)ccc3n2)c1`, the Tm shift relative to glycine control is reported as 10.6% (active). `CCCC(C)n1[nH]c(=O)c2c(C)cc(C)nc21` (centres undefined) was tested, and the Tm shift relative to glycine control was -2.91%. With `CC(=O)Nc1ccc(S(=O)(=O)N2CCSCC2)cc1` the Tm shift relative to glycine control was 0.09%. Compound `O=C(CCC(=O)N/N=C/c1ccc(Br)o1)N/N=C/c1ccc(Br)o1` has a Tm shift relative to glycine control of -0.2%. Compound `Cc1ccc(-c2nnc(CN3CCN(C)CC3)o2)cc1` has a Tm shift relative to glycine control of 0.59%. In the case of `Cc1cccc(NC(=S)Nc2ccc(Cl)c(Cl)c2)c1`, the Tm shift relative to glycine control is reported as 14.9% (active). In the case of `COc1cc(NC(=O)Nc2ccc(C)cc2)cc([N+](=O)[O-])c1`, the Tm shift relative to glycine control is reported as 32.9% (active). Work on `O=C(O)C1C2CC2CN1C(=O)c1ccc(Cl)cc1Cl` (centres undefined) yielded a Tm shift relative to glycine control of -0.76%. `Cc1nc(/N=C(\N)NC(=O)NC2CCCCC2)nc2ccccc12` was tested, and the Tm shift relative to glycine control was -0.41%. With `CCOc1ccc(N=C2NC(=O)S/C2=C\c2ccc(O)cc2)cc1` the Tm shift relative to glycine control was 15.1% (active). In the case of `COC1=CCC2([N+](=O)[O-])CN(CC(=O)O)CC1([N+](=O)[O-])C2` (centres undefined), the Tm shift relative to glycine control is reported as -3.94%. In the case of `Nc1cc(=O)nc(SCc2ccccc2)n1Cc1ccco1`, the Tm shift relative to glycine control is reported as 10.8% (active). In the case of `Cc1csc(NC(=O)C2CCN(S(=O)(=O)c3ccccc3)CC2)n1`, the Tm shift relative to glycine control is reported as 2.42%. For `CC(Sc1sc(=S)sc1SC(C)C(=O)O)C(=O)O` (centres undefined), the Tm shift relative to glycine control was 3.28%. In the case of `Cc1ccccc1N1CC(C(=O)Nc2ccc(S(=O)(=O)N3CCCC3)cc2)CC1=O` (centres undefined), the Tm shift relative to glycine control is reported as -1.31%. For `O=C(CN(Cc1ccc(Br)cc1)S(=O)(=O)c1ccccc1)NCc1ccncc1`, the Tm shift relative to glycine control was 0.51%. `Cc1nc2nc(SCC(=O)c3ccccc3)[nH]c2cc1Br` gave a Tm shift relative to glycine control of -9.38%. `CCOc1ccc(NC(=O)CCS(=O)(=O)c2ccc3c(c2)CCCN3C(=O)CC)cc1` showed a Tm shift relative to glycine control of -2.2%. `OC(C#CCN1CCOCC1)(c1ccccc1)C1CCCCC1` (centres undefined) gave a Tm shift relative to glycine control of 0.88%. For `COc1cccc(N(Cc2nnc3n2CCCCC3)C(=O)Nc2ccccc2F)c1`, the Tm shift relative to glycine control was 0.08%. `COC(=O)C1(O)CC(C(C)C)=NN1C(=O)c1ccc(Cl)cc1` (centres undefined) was tested, and the Tm shift relative to glycine control was -4.26%. With `O=C(N/N=C/c1c[nH]c2ccccc12)c1ccccc1O` the Tm shift relative to glycine control was 37% (active). For `Cc1ccc(C)c(NC(=S)NNC(=S)Nc2ccc(C(C)C)cc2)c1`, the Tm shift relative to glycine control was 12.8% (active). With `CCOC(=O)c1cc2cc(-c3c(C(=O)OCC)oc4cc(O)cc(O)c4c3=O)ccc2o1` the Tm shift relative to glycine control was 22.4% (active). Work on `CCn1c(O)c(N=NC(=O)c2cccc(S(=O)(=O)N3CCCCC3)c2)c2ccccc21` yielded a Tm shift relative to glycine control of -34.1%. For `C/C(Cc1ccccc1)=N\NC(=O)CNC(=O)c1ccc2c(c1)OCCO2`, the Tm shift relative to glycine control was 12.5% (active). `Oc1ccc(Br)cc1/C=N/Nc1ccccn1` was tested, and the Tm shift relative to glycine control was -22%. `COc1ccc(Cl)cc1NS(=O)(=O)c1cccc(C(=O)NC2CCC(O)CC2)c1` (centres undefined) was tested, and the Tm shift relative to glycine control was 0.97%. In the case of `COc1ccc(CCC(=O)OCC(=O)Nc2ccc(C)c(S(=O)(=O)N(C)C)c2)cc1`, the Tm shift relative to glycine control is reported as -3.89%. `CCNS(=O)(=O)c1ccc(NC(=O)Nc2cccc(OC)c2)cc1` was tested, and the Tm shift relative to glycine control was 29.6% (active). For `CCN(CC)c1ccc(NC(=O)C2CCC(CNc3c(N4CCCC4)c(=O)c3=O)CC2)c(C)c1` (centres undefined), the Tm shift relative to glycine control was 1.77%. `Cc1ccc(S(=O)(=O)NCCc2nnc3ccc(SCc4cccnc4)nn23)cc1` was tested, and the Tm shift relative to glycine control was -2.44%. `N#CCOc1ccc(C2=NO[C@@H]3[C@@H]4C[C@@H]([C@H]5C(=O)N(c6ccc7c(c6)OCO7)C(=O)[C@@H]45)[C@H]23)cc1` gave a Tm shift relative to glycine control of -1.3%. In the case of `CC(C)CNS(=O)(=O)c1ccc(C(=O)Nc2ccc3c(c2)OCO3)cc1`, the Tm shift relative to glycine control is reported as -0.27%. `COc1ccccc1NC(=O)CN(c1ccccc1OC)S(=O)(=O)c1ccccc1` gave a Tm shift relative to glycine control of 0.31%. In the case of `CC(=O)Nc1ccc(CN2CCN(Cc3ccc(F)c(F)c3)C(CCO)C2)cc1` (centres undefined), the Tm shift relative to glycine control is reported as -0.08%. For `Cc1ccc(C(=O)/C=C/c2c(C)nn(-c3ccccc3)c2Cl)cc1`, the Tm shift relative to glycine control was -10.2%. With `CCC(CC)NC(=O)/C=C/c1cccc([N+](=O)[O-])c1` the Tm shift relative to glycine control was -1.15%. `CCC(=O)Nc1nc(C)c(C(=O)Nc2cccc(Cl)c2)s1` gave a Tm shift relative to glycine control of 0.19%. For `CC(C)CCNC(=O)C(C)N(C(=O)Cn1nnc(-c2ccc(F)cc2)n1)C1CCCC1` (centres undefined), the Tm shift relative to glycine control was 22.9% (active). `COC(=O)[C@H](Cc1ccccc1)NC(=O)Nc1ccc(S(N)(=O)=O)cc1` gave a Tm shift relative to glycine control of -3.46%. Work on `O=C(CC1C(=O)NCCN1CC(c1ccccc1)c1ccccc1)NCCc1cn[nH]c1` (centres undefined) yielded a Tm shift relative to glycine control of -1%. With `N#CCC(=O)NC1CCC(CC2CCC(NC(=O)CC#N)CC2)CC1` (centres undefined) the Tm shift relative to glycine control was 0.51%. With `Cc1cccc(NC(=S)N2CCC(O)CC2)c1C` the Tm shift relative to glycine control was 1.31%. With `CCn1cc(NC(=O)Nc2ccc(OC)c(OC)c2)c(C(N)=O)n1` the Tm shift relative to glycine control was -1.66%. With `O=C(NCc1cccnc1)c1cccc(-c2cc3ccccc3oc2=O)c1` the Tm shift relative to glycine control was -2.7%. Work on `O=C(COc1cccc(-n2cnnn2)c1)NCCC1=CCCCC1` yielded a Tm shift relative to glycine control of -4.1%. In the case of `OCC[C@H]1C[C@H](O)[C@@H](O)[C@]2(CCc3ccccc3O2)O1`, the Tm shift relative to glycine control is reported as 1.78%. Compound `CC(=O)Nc1ccc(CN2CCC(Oc3ccc(C(=O)N4CCCC4)cc3)CC2)cc1` has a Tm shift relative to glycine control of 0.37%. `CCOc1cc(CNn2c(C)nnc2SCC(=O)NC(C)(C)C)ccc1OCC(=O)NC(C)(C)C` showed a Tm shift relative to glycine control of -4.76%. In the case of `COc1cc(C(=O)CCc2ccc3c(c2)OCO3)cc(OC)c1OC`, the Tm shift relative to glycine control is reported as 0.46%. `C[C@H](OC(=O)n1ccnc1)[C@@H]1O[C@@]2(C)CCC[C@@H]1O2` showed a Tm shift relative to glycine control of -0.49%. Compound `CCOC(=O)CNc1nc2ccccc2n2c(C)nnc12` has a Tm shift relative to glycine control of -9.54%. In the case of `COCCNc1nc(N)c([N+](=O)[O-])c(N2CCCCCC2)n1`, the Tm shift relative to glycine control is reported as 0.58%. With `O=C(Nc1cccc(C(=O)NC2CC2)c1)c1ccc(F)c(S(=O)(=O)N2CCOCC2)c1` the Tm shift relative to glycine control was 4.42%. `NC(=O)C1(Nc2ccc(-c3ccccc3)cc2)CCCC1` was tested, and the Tm shift relative to glycine control was 2.37%. For `CC(C)c1ccc(S(=O)(=O)N2CCN(C(C)C(=O)NC3CCCC3)CC2)cc1` (centres undefined), the Tm shift relative to glycine control was -0.92%. With `CCOC(=O)C1CCN(Cc2nnc(-c3cccc(Br)c3)o2)CC1` the Tm shift relative to glycine control was 222% (active). In the case of `COC(=O)c1nc(NC(=O)c2ccccc2)n[nH]1`, the Tm shift relative to glycine control is reported as -2.48%. In the case of `Cc1ccc(N(C(=O)C(F)(F)F)C(C(=O)NC2CCCCC2)c2ccncc2)cc1C` (centres undefined), the Tm shift relative to glycine control is reported as -1.17%. In the case of `CN(CCO)c1ccc(/C=N/Nc2nncc3ccccc23)cc1`, the Tm shift relative to glycine control is reported as 3.23%. With `Nc1ccc(Cl)c(S(=O)(=O)Nc2ccccc2Cl)c1` the Tm shift relative to glycine control was -2.25%. Compound `N#CCCN(CCC#N)c1nnc(-c2ccccc2)s1` has a Tm shift relative to glycine control of 2.17%. For `O=C(Nc1ccc2oc(-c3ccc4ccccc4c3)nc2c1)c1cccs1`, the Tm shift relative to glycine control was 25.9% (active). `S=C(NCc1ccc(Cl)cc1)NC12CC3CC(CC(C3)C1)C2` was tested, and the Tm shift relative to glycine control was 15.2% (active). `CC(C)N(c1ccccc1)c1ncnc(NCCC(=O)O)c1[N+](=O)[O-]` showed a Tm shift relative to glycine control of -4.26%.
